Growth data for 14 molecules are collected here from PubChem BioAssay (NCI).

Test systems include HT29 colon; SNB-75 CNS; SNB-19 CNS; U251 CNS; PC-3 prostate; SK-MEL-5 melanoma; UACC-62 melanoma; LOX IMVI melanoma; SK-MEL-28 melanoma; SK-MEL-2 melanoma.
Assay in all cases: NCI-60 one-dose screen, 48 h (100 = growth as untreated, 0 = no growth, -100 = all killed)
Settings in all cases: 10 µM unless noted

This is part of a sample that, as a whole, favours compounds with a hit. Of some 83,000 tested, about 20% had one in any assay.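 Values shown are percent growth following 48 h exposure of cells in 96-well plates to a single concentration of compound; below 10 was considered active.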 A number with no mark means an inactive call. Calls of active or inactive are those of the source.

Turning to `COc1ccc(C(=O)/C=C/c2c(Cl)nc3c(c(C)nn3-c3ccccc3)c2-c2ccc(Br)cc2)cc1`, the growth in the assay on HT29 colon is 100%; in the assay on SNB-75 CNS, 88.2%; in the assay on SNB-19 CNS, 101%; in the assay with U251 CNS, 110%; in the assay with PC-3 prostate it was 107%; in the assay on SK-MEL-5 melanoma it was 101%. The growth with UACC-62 melanoma was 91.8%; in the assay with LOX IMVI melanoma it was 96.4%; in the assay with SK-MEL-28 melanoma, 106%; in the assay with SK-MEL-2 melanoma it was 93.8%.

For `Nc1nc(Cl)c2[nH]cnc2n1`, the growth with HT29 colon was 110%; with SNB-75 CNS it was 79.6%; in the assay with SNB-19 CNS, 92.9%; in the assay on U251 CNS, 97.6%; in the assay on PC-3 prostate it was 122%; in the assay with SK-MEL-5 melanoma it was 105%. The growth was 100% in the assay with UACC-62 melanoma, 105% with LOX IMVI melanoma, 113% in the assay on SK-MEL-28 melanoma and 85.4% in the assay with SK-MEL-2 melanoma.

Take `c1ccc(-c2nn[nH]n2)c(-c2ccc(CN3CCN(c4nsc5ccccc45)CC3)cc2)c1`: the growth with HT29 colon is 58.6%; in the assay on SNB-75 CNS it was 91.1%; with SNB-19 CNS, 98.3%; with U251 CNS, 85.5%; with PC-3 prostate it was 84.7%; in the assay with SK-MEL-5 melanoma, 97.2%. For the same molecule, the growth in the assay on UACC-62 melanoma is 91.4%; with LOX IMVI melanoma it was 102%; in the assay on SK-MEL-28 melanoma, 113%; in the assay with SK-MEL-2 melanoma, 120%.

As for `S=C1SCN(Cc2ccccc2)CN1Cc1ccco1`, the growth in the assay with HT29 colon is 27.4%; in the assay with SNB-75 CNS, 92.1%; with SNB-19 CNS, 101%; in the assay on U251 CNS, 97.3%; in the assay with PC-3 prostate, 90.3%; in the assay on SK-MEL-5 melanoma, 87.3%. Moreover, the growth in the assay on UACC-62 melanoma was 91.6%; in the assay with LOX IMVI melanoma, 81.6%; in the assay with SK-MEL-28 melanoma, 105%; with SK-MEL-2 melanoma it was 81.1%.

In the case of `CCS(=O)(=O)OCCCl`, the growth in the assay with HT29 colon was 104%; with SNB-75 CNS, 70%; in the assay on SNB-19 CNS it was 94.3%; with U251 CNS, 92.1%; with PC-3 prostate, 97.6%; in the assay with SK-MEL-5 melanoma, 103%. Further, the growth in the assay with UACC-62 melanoma is 101%; with LOX IMVI melanoma it was 98.5%; in the assay on SK-MEL-28 melanoma, 120%; with SK-MEL-2 melanoma, 83.7%.

For the molecule `c1ccc(Nc2nnc(-c3cc(-c4cccnc4)n(-c4ccccc4)n3)s2)cc1`, the growth with HT29 colon was 3.7% (active); in the assay with SNB-75 CNS, 102%; with SNB-19 CNS, 102%; with U251 CNS, 69.5%; in the assay with PC-3 prostate it was 82.4%; in the assay on SK-MEL-5 melanoma, 69.9%. In addition, the growth was 84.1% in the assay on UACC-62 melanoma, 69.8% in the assay with LOX IMVI melanoma, 106% in the assay on SK-MEL-28 melanoma and 96.5% with SK-MEL-2 melanoma.

As to `COc1cc(OC)c2sc(-c3ccc(-n4cncc4-c4ccc(N)cc4)cc3)nc2c1`, the growth in the assay on HT29 colon was 62.6%; with SNB-75 CNS it was 86.1%; in the assay on SNB-19 CNS it was 71.2%; in the assay with U251 CNS, 59.3%; in the assay on PC-3 prostate, 67.7%; in the assay with SK-MEL-5 melanoma, 56.6%. In addition, the growth is 96.6% in the assay with UACC-62 melanoma, 62.7% in the assay on LOX IMVI melanoma, 97.5% with SK-MEL-28 melanoma and 97.6% in the assay with SK-MEL-2 melanoma.

Regarding `O=C(OCCBr)c1ccc(Cl)c([N+](=O)[O-])c1`, the growth was 45.4% in the assay with HT29 colon; 104% in the assay on SNB-75 CNS; 38.9% in the assay with SNB-19 CNS; -31.7% (active) in the assay on U251 CNS; 70% in the assay with PC-3 prostate; 113% with SK-MEL-5 melanoma. Moreover, the growth is 104% in the assay with UACC-62 melanoma, 91.1% in the assay with LOX IMVI melanoma, 60% with SK-MEL-28 melanoma and 94.1% in the assay on SK-MEL-2 melanoma.

As for `Cn1cc(-c2csc(-c3c[nH]c4ncccc34)n2)c2cc(Br)cnc21`, the growth in the assay on HT29 colon is 50.6%; in the assay on SNB-75 CNS, -28.8% (active); in the assay with SNB-19 CNS, 50.5%; in the assay on U251 CNS, 3.32% (active); with PC-3 prostate, 34.9%; in the assay on SK-MEL-5 melanoma, 35.8%. The growth is 32.5% in the assay on UACC-62 melanoma, 20.5% in the assay with LOX IMVI melanoma, 27.7% in the assay with SK-MEL-28 melanoma and 78.2% in the assay with SK-MEL-2 melanoma.

Take `Cc1nn(-c2ccc(Cl)cc2)c2nc3c(nc12)C(=O)c1ccccc1-3`: the growth with HT29 colon is 65.1%; in the assay with SNB-75 CNS it was 95.5%; in the assay on SNB-19 CNS it was 87.2%; in the assay with U251 CNS it was 47%; with PC-3 prostate, 54.9%; with SK-MEL-5 melanoma, 65.8%. Besides, the growth in the assay on UACC-62 melanoma is 55.2%; in the assay with LOX IMVI melanoma it was 51.2%; in the assay on SK-MEL-28 melanoma, 28.4%; in the assay with SK-MEL-2 melanoma, 79.7%.

Take `CC(C)C/C(=N\NC(=O)c1ccncc1)c1cc(Cl)ccc1O`: the growth in the assay on HT29 colon is 31.1%; in the assay with SNB-75 CNS, 44.7%; with SNB-19 CNS, 31.3%; in the assay on U251 CNS, 25.1%; in the assay with PC-3 prostate it was 22.4%; in the assay with SK-MEL-5 melanoma, 0.654% (active). For the same molecule, the growth was 6.43% (active) with UACC-62 melanoma, 3.98% (active) with LOX IMVI melanoma, 40.5% in the assay with SK-MEL-28 melanoma and 7.55% (active) with SK-MEL-2 melanoma.

In the case of `COC(=O)[C@]1(CCSC)N[C@H](c2cn(-c3ccccc3)nc2C)[C@@H]2C(=O)N(c3ccccc3)C(=O)[C@@H]21`, the growth was 103% in the assay on HT29 colon; 86% with SNB-75 CNS; 109% in the assay on SNB-19 CNS; 105% in the assay on U251 CNS; 101% with PC-3 prostate; 101% in the assay on SK-MEL-5 melanoma. Besides, the growth was 102% with UACC-62 melanoma, 96.1% in the assay on LOX IMVI melanoma, 109% in the assay with SK-MEL-28 melanoma and 121% with SK-MEL-2 melanoma.

With `Clc1cccc(Cc2cn3cc(-c4ccccc4)nc3s2)c1`, the growth is 53.4% with HT29 colon; 73.8% in the assay with SNB-75 CNS; 65.8% in the assay with SNB-19 CNS; 67.7% with U251 CNS; 51.8% in the assay on PC-3 prostate; 2.66% (active) with SK-MEL-5 melanoma. The growth was 23.3% in the assay on UACC-62 melanoma, 23.5% with LOX IMVI melanoma, 48.8% in the assay on SK-MEL-28 melanoma and 72% in the assay on SK-MEL-2 melanoma.

Turning to `Oc1ccc(Cc2ccc(O)c(C3CC(c4ccc(Cl)cc4)=NN3)c2)cc1C1CC(c2ccc(Cl)cc2)=NN1` (stereo not drawn), the growth was 51% with HT29 colon; 36.1% in the assay on SNB-75 CNS; 29.4% in the assay on SNB-19 CNS; 12.7% in the assay with U251 CNS; 23.8% in the assay on PC-3 prostate; 24.4% in the assay on SK-MEL-5 melanoma. In addition, the growth in the assay on UACC-62 melanoma is 36.3%; in the assay with SK-MEL-28 melanoma it was 57.7%.
